TbREL1 inh – TbREL1 RNA ligase inhibitors, primary screen, biochemical, FRET fluorescence; 89,000 compounds, 0.49% hits; RNA-editing ligase 1, mitochondrial (Trypanosoma brucei brucei), P86926; inhibition, % at 9.66 µM; TbREL1 RNA ligation;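 active = inhibition above the mean inhibition across all screened compounds plus 3 SD, cut at about 11% in these data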
Target sequence (P86926 whole entry, looked up): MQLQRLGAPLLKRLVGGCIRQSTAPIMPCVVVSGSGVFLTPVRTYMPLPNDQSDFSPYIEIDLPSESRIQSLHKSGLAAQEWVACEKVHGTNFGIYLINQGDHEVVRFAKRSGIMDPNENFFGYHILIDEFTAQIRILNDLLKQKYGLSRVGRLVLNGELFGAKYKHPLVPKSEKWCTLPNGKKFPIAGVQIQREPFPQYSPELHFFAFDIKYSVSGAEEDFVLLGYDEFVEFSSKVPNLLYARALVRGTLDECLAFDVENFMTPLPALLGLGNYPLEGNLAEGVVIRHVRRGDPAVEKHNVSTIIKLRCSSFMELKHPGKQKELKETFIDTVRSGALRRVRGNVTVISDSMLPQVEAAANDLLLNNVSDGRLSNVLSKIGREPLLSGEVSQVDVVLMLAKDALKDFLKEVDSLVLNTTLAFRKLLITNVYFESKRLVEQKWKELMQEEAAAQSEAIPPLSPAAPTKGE
TbREL1 confirm – TbREL1 RNA ligase inhibitors, confirmation, biochemical, FRET fluorescence, triplicate; shares compounds with TbREL1 inh; TbREL1 RNA ligation; inhibition, % at 9.66 µM; 390 compounds, 37% hits;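 active = mean inhibition across replicates above a set limit taken from the earlier primary screen, cut at about 11% in these data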
Of the large screens only hits and unclear results are named; the others gave an inactive call (follow-up assays come after a bar, where shown). The entries come from a sample that favours hits as a whole.

Cc1cc2c(cc1S(=O)(=O)NCC(C)c1ccccc1)n(C)c(=O)c(=O)n2C (stereo unspecified)	none
N#Cc1c(NC(=O)CSc2nnc(-c3ccccc3O)n2-c2ccccc2)sc2c1CCCC2	none
CSCCC(NC(=O)c1ccco1)C(=O)NCC(c1ccco1)N1CCCCC1 (stereo unspecified)	none
Oc1c(Cl)cc(CN2CCOCC2)c2cccnc12	none
CN(C)C(=O)COc1ccc(C(=O)/C=C/c2cccnc2)cc1	none
O=C(c1ccco1)N1CCN=C1SCc1cccc(F)c1	none
O=C(O)c1ccnc(C(=O)O)c1	TbREL1 inh 13 | TbREL1 confirm 16
CCOC(=O)c1cnn(-c2ccccc2)c1NC(=O)C(F)(F)C(F)(F)C(F)(F)F	none
CCOc1cccc2sc(N(CCCN(C)C)C(=O)c3ccc(S(=O)(=O)N4CCCCCC4)cc3)nc12	TbREL1 inh 15 | TbREL1 confirm inactive
O=C1CCc2cc(NS(=O)(=O)c3ccc(F)cc3)cc3c2N1CCC3	none
O=C(CN1CCN(S(=O)(=O)c2ccc(F)cc2)CC1)Nc1ccccc1C(=O)NC1CC1	none
CCN1CCN(CCOCCOc2ccccc2)CC1	none
O=C(Nc1ccccc1)N1CCCN(c2ccc(C(F)(F)F)cc2[N+](=O)[O-])CC1	none
O=C(O)c1ccc(S(=O)(=O)c2ccc3c(c2)C(=O)N(CC2CCCO2)C3=O)cc1 (stereo unspecified)	none
CCn1c(SCC(=O)Nc2ccc(N3CCOCC3)cc2)nnc1-c1ccncc1	none
CCCCC(=O)OCC(=O)Nc1ccc(OC(F)F)cc1	none
COCCOc1ccc(C(F)(F)F)cc1NC(=O)CN1C(=O)NC(C)(c2ccc3c(c2)OCO3)C1=O (stereo unspecified)	none
CCOC(=O)C(CC)n1cnc2c(nnn2-c2ccc(C)cc2)c1=O (stereo unspecified)	TbREL1 inh 19 | TbREL1 confirm inactive
CN(C)S(=O)(=O)n1cc(/C=C(\NC(=O)c2ccccc2)C(=O)NCCCN2CCOCC2)c2ccccc21	none
CSCCC(NC(=O)COc1ccccc1)C(=O)N1CCN(c2ccccc2O)CC1 (stereo unspecified)	TbREL1 inh 42 | TbREL1 confirm inactive
COc1cc2c(cc1NC(=O)CSc1nnc(-c3ccccn3)n1-c1ccccc1)oc1ccccc12	none
COc1ccc(C)cc1-n1nnnc1SCC(=O)NC1CC1	none
Brc1ccc2nc(C3CCCCC3)c(CC3CCCCC3)n2c1	TbREL1 inh 11 | TbREL1 confirm inactive
CCOC(=O)N1CCN(c2c(N3CCc4ccccc4C3)c(=O)c2=O)CC1	none
Cc1ccc(C2(C)NC(=O)N(CC(=O)NCCC3=CCCCC3)C2=O)cc1 (stereo unspecified)	none
O=C(c1cc(S(=O)(=O)N2CCOCC2)ccc1F)N(Cc1nnc(-c2ccccc2Cl)o1)C1CC1	none
O=c1c(-c2cccc([N+](=O)[O-])c2)[n+]([O-])c2ccccc2n1O	TbREL1 inh 12 | TbREL1 confirm inactive
ON=C(c1ccccc1)c1ccc2c3c(cccc13)CC2	TbREL1 inh 12 | TbREL1 confirm inactive
O=C(NC1CCCCC1)C1CCCN(S(=O)(=O)c2cccc3cccnc23)C1 (stereo unspecified)	TbREL1 inh 13 | TbREL1 confirm inactive
CCCCN(C(=O)c1cc(-c2ccco2)nc2ccccc12)c1c(N)n(CCC)c(=O)[nH]c1=O	none
[N-]=[N+]=NCCN1CCN(Cc2ccccc2)CCC1=O	none
CC(C)c1cc(C(C)C)c(S(=O)(=O)N2CCCC(C(=O)N3CCN(Cc4ccccc4)CC3)C2)c(C(C)C)c1 (stereo unspecified)	none
Cc1ccc(N(C(=O)c2ccco2)C(C(=O)NC2CCCC2)c2ccco2)c(C)c1 (stereo unspecified)	none
COc1ccc(-c2oc3ncnc(N)c3c2-c2ccccc2)cc1	none
Cc1c(NS(=O)(=O)c2cccc(C(=O)NC(C)c3ccccc3)c2)c(=O)n(-c2ccccc2)n1C (stereo unspecified)	none
S=C1Nc2ccccc2Sc2ccc(Cl)cc21	none
O=C(OCC#CCSc1nnc(-c2ccc(Cl)cc2)o1)c1ccc(F)cc1	none
CC(C)(C)c1ccc(C(=O)Nc2cc(Cl)c(F)cc2C(=O)O)cc1	TbREL1 inh 13 | TbREL1 confirm inactive
CS(=O)(=O)N1CCN(S(=O)(=O)c2ccccc2[N+](=O)[O-])CC1	none
COc1ccc(C(=O)NCCS(=O)(=O)NCCc2ccccc2)cc1	none
CC(NCC(=O)Nc1ccccc1C(=O)NC1CC1)c1ccc(S(N)(=O)=O)cc1 (stereo unspecified)	TbREL1 inh 17 | TbREL1 confirm inactive
CCOC(=O)c1ccc(NC2c3ncccc3C(=O)N2Cc2ccc(F)cc2)cc1 (stereo unspecified)	none
COc1ccc(C(=O)N2CCN(c3ccccc3)CC2)cc1S(=O)(=O)N1CCOCC1	none
O=S(Cc1ccc(Cl)cc1)c1ncc(CO)n1Cc1ccccc1 (stereo unspecified)	none
Cc1cccnc1NC(=S)NC(=O)c1oc2ccccc2c1C	none
CCN(C(=O)COC(=O)CC(C)c1ccccc1)c1c(N)n(Cc2ccccc2)c(=O)[nH]c1=O (stereo unspecified)	none
CCN(CC)C(=O)[C@H]1C[C@H](CC(=O)NCCCn2ccnc2)C(=O)N2CCc3c([nH]c4cc(-c5ccco5)ccc34)[C@]12C	none
COc1cccc(CC2(CO)CCCN(Cc3[nH]c4ccc(C)cc4c3C)C2)c1 (stereo unspecified)	none
Cc1onc(-c2ccccc2)c1C(=O)NC(C)C	none
COc1ccccc1CNC(=O)CCC(=O)Nc1nnc(C(C)C)s1	none
COc1ccc(S(=O)(=O)N2CCN(C(=O)[C@H](Cc3ccccc3)NC(=O)c3ccco3)CC2)cc1	none
C/C(=N\NC(=O)C1CC1)c1ccc(C)c(C)c1	none
Cn1nc(-c2ccccc2)c(C(O)c2ccc(Cl)cc2)c1Cl (stereo unspecified)	none
Cc1ccc(-c2c[n+](Cc3ccc(Cl)c(Cl)c3)c3n2CCC3)cc1	TbREL1 inh 13 | TbREL1 confirm inactive
COc1ccc(N2CCN(CCCNC(=O)CCc3cccc(Cl)c3)CC2)cc1	none
Cn1c(COc2ccccc2)nnc1SCC(=O)Nc1ccc(OCc2ccccc2)cc1	none
O=C(c1ccc([N+](=O)[O-])cc1)N1CCN(C(=O)c2cccnc2)CC1	none
CCOc1ccc(C(=O)OCC(=O)Nc2cc(S(=O)(=O)N3CCOCC3)ccc2N2CCOCC2)cc1	none
Cc1ccnc(NC(=O)c2cc(S(=O)(=O)NCc3ccccc3)ccc2C)c1	none
O=C(NC(=S)Nc1ccccn1)c1cccc([N+](=O)[O-])c1	none
CN1N=C(C(=O)N2CCc3c([nH]c4ccccc34)C2c2c(F)cccc2Cl)CCC1=O (stereo unspecified)	none
CN(C)CCCN(C(=O)c1ccc(C(=O)c2ccccc2)cc1)c1nc2c(F)cccc2s1	none
O=C(O)C1C2CCC(O2)C1C(=O)Nc1ccc(Cl)cc1F (stereo unspecified)	none
Cc1cccc(C(=O)N2CCNC(=O)C2CC(=O)Nc2cccc(Cl)c2)c1 (stereo unspecified)	none
Cc1ccc2nc(N(CCCN(C)C)C(=O)c3ccc4c(c3)CCCC4)sc2c1	none
COc1ccc(-n2c(-c3ccccc3)nnc2-c2ccc(Cl)cc2)cc1	none
